# Source: PubChem BioAssay (NCI)
# Compounds without any hit were thinned out: in the full panel of roughly 83,000, 20% have a hit.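 48-hour exposure, single concentration, 96-well plates; percent growth endpoint where 0 means no net growth. Active: below 10.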 A number with no mark means an inactive call. Calls of active or inactive are those of the source.
# Assays:
# Experiment in all cases: NCI-60 one-dose screen, 48 h (100 = growth as untreated, 0 = no growth, -100 = all killed)
# Settings in all cases: 10 µM unless noted
# DU-145 prostate = tested on: DU-145 prostate
# K-562 leukemia = tested on: K-562 leukemia
# MALME-3M melanoma = tested on: MALME-3M melanoma
# MDA-MB-231 breast = tested on: MDA-MB-231 breast
# RXF 393 renal = tested on: RXF 393 renal
# SF-268 CNS = tested on: SF-268 CNS
# SF-295 CNS = tested on: SF-295 CNS
# SF-539 CNS = tested on: SF-539 CNS
# UACC-257 melanoma = tested on: UACC-257 melanoma
# M14 melanoma = tested on: M14 melanoma
# HCT-15 colon = tested on: HCT-15 colon
# HT29 colon = tested on: HT29 colon
# SNB-75 CNS = tested on: SNB-75 CNS
# SNB-19 CNS = tested on: SNB-19 CNS
# U251 CNS = tested on: U251 CNS
# PC-3 prostate = tested on: PC-3 prostate
# SK-MEL-5 melanoma = tested on: SK-MEL-5 melanoma
# UACC-62 melanoma = tested on: UACC-62 melanoma
# LOX IMVI melanoma = tested on: LOX IMVI melanoma
# SK-MEL-28 melanoma = tested on: SK-MEL-28 melanoma
Structure (SMILES),growth (DU-145 prostate),growth (K-562 leukemia) [%],growth (MALME-3M melanoma),growth (MDA-MB-231 breast),growth (RXF 393 renal),growth (SF-268 CNS),growth (SF-295 CNS) [%],growth (SF-539 CNS),growth (UACC-257 melanoma),growth (M14 melanoma),growth (HCT-15 colon),growth (HT29 colon),growth (SNB-75 CNS),growth (SNB-19 CNS) [%],growth (U251 CNS),growth (PC-3 prostate),growth (SK-MEL-5 melanoma) [%],growth (UACC-62 melanoma) [%],growth (LOX IMVI melanoma),growth (SK-MEL-28 melanoma)
O=[N+]([O-])c1cc([N+](=O)[O-])c(NN=C(c2ccc(O)cc2)c2ccc(O)cc2)cc1Cl,-77.9% (active),101,-51.6% (active),-70.4% (active),-76.5% (active),-91.8% (active),104,-51.9% (active),-79.9% (active),-86.8% (active),-85.8% (active),-82.6% (active),-15.6% (active),89.4,-99.9% (active),-80.8% (active),59.5,18.4,-94% (active),-90.3% (active)
COc1cc2c(O)n(CCCN3CCOCC3)c3c4cnc5cccc(c(=O)c3c2cc1OC)c54,18%,40.7,67.4%,48.7%,30.4%,33.1%,17.1,24.5%,44%,16.6%,57.4%,29.2%,38.9%,19.4,16.9%,30.6%,20.9,10.5,11.3%,66.2%
CCOc1ccccc1/C=N\Nc1ccc(S(=O)(=O)c2ccc(N/N=C/c3ccccc3OCC)cc2)cc1,109%,87.9,98%,87.8%,112%,88.3%,92.9,90.8%,100%,96.9%,82.9%,108%,80.8%,93.5,94.8%,87%,100,85,92.5%,100%
Cn1ncc2c(Nc3ccc(O)cc3)nc(Cl)nc21,113%,90.5,128%,93.7%,96%,97.7%,109,96.6%,105%,111%,97%,102%,95%,106,99.3%,119%,100,82.6,95.7%,114%
